# PubChem BioAssay (NCI)
# About 79,000 compounds went through this panel and 15% of them were active in at least one assay; those are over-represented in the sample as a whole. Unmarked numbers belong to inactive results. Activity calls are given as the source filed them. Rule as the data show it: active = growth inhibition above about 70%; inactive = the rest. Where a SMILES comes first, the peptide text is derived from it. [ ]: non-standard residue; d: D form. ξ: configuration not given here. ξD = NC(CC(=O)O)C(=O)O
# Assay: NCI Yeast Anticancer Drug Screen. Data for the cln2 rad14 strain (AID 165);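 also: 0% = growth equal to vehicle treated cultures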
# Settings: S. cerevisiae cln2 rad14 strain, at 5.0 µM (retest, dose inferred, filed as 0.5), active compounds read high
# In short: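 Strain: cln2 rad14 yeast, altered in cell cycle control and DNA damage repair. Read-out: growth inhibition vs vehicle.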
row,SMILES,growth inhibition
1,COC(=O)c1nc(=S)[nH]c(C(=O)OC)c1C(=O)c1ccc(Cl)c(Cl)c1,4%
2,NC(=Nc1nc(-c2ccccn2)cc2ccccc12)c1ccccn1,60%
3,Cc1nc(Sc2nc3ccc([N+](=O)[O-])cc3s2)sc1C,-9%
4,NC(=S)Nc1ccc2c(c1)Cc1ccccc1-2,-5%
5,CN(C)CCN(C)CC(C)(C)C(=O)/C=C/c1ccc(Cl)c(Cl)c1,-3%
6,CCCCCCCCCCCCCCCc1ccc(C(=O)C[n+]2ccccc2)cc1,22%
7,O=C(CCl)N(c1ccccc1)c1ccccc1,1%
8,CCOC(=O)C1=C(C(=O)c2ccccc2)C(c2cccc([N+](=O)[O-])c2)C(C(=O)c2ccccc2)=C(C(=O)OCC)N1,-9%
9,CCN1CCCC(Nc2cc(C)nc(/N=C(/N)Nc3ccc(Cl)c(Cl)c3)n2)C1 (stereo not drawn),55%
10,CCc1cnc2ccccc2c1/C=C/c1ccc(N(C)C)cc1,-36%
11,O=[N+]([O-])c1ccc2c(c1)Cc1ccccc1-2,-2%
12,Fc1ccc(NCCS)cc1,-4%
13,CCCCC(C=O)(C=C=C(C)C)CC (stereo not drawn),-7%
14,CN(C)c1ccc(/C=C/c2cc[n+](C)c(/C=C/c3ccc(N(C)C)cc3)c2)cc1,99% (active)
15,COc1cc([C@@H]2c3cc4c(cc3[C@H](OC3OC5COC(c6ccccc6)OC5C(O)C3O)[C@H]3COC(=O)[C@H]23)OCO4)cc(OC)c1OC (stereo partly drawn),12%
16,OC(c1cc(-c2ccc(Cl)cc2)nc2c(Cl)cccc12)C1CCCCN1 (stereo not drawn),20%
17,CSc1nc(C)c(C(=O)CCN2CCN(c3ccccn3)CC2)s1,-2%
18,Cc1cc(C(=O)c2ccc(Cl)cc2)ccc1O,-6%
19,O=C(c1ccccc1)C(Br)C(Br)c1ccccc1 (stereo not drawn),18%
20,CCCCCCN(CCCCCC)CCCNc1nccc2ccccc12,-4%

row,SMILES,growth inhibition
1,CCCCCCCCCCCC[S+](C)CC(=O)[O-] (stereo not drawn),11%
2,COC(=O)C(=[N+]=[N-])C(=O)c1ccc([N+](=O)[O-])o1,8%
3,Cc1c(O)ccc(SC#N)c1C,29%
4,Oc1c(Cl)cc(Cl)cc1C(c1cc(Cl)cc(Cl)c1O)C(Cl)(Cl)Cl,-2%
5,CCCCCCCCCCCCNCCCc1ccccc1,99% (active)
6,Nc1ccc(C(=O)/C=C/c2ccccc2)cc1,4%
7,NCC(=O)NC(CC(=O)O)C(=O)O (stereo not drawn) (H-Gly-[ξD]-OH),-2%
8,CN(C)c1ccc(C(=C2C=CC(=[N+](C)C)C=C2)c2ccc(N(C)C)cc2)cc1,99% (active)
9,O=C1c2ccccc2Cc2cccc(Cl)c21,0%
10,O=C/C=C/c1ccc([N+](=O)[O-])cc1,8%
11,O=C1c2ccccc2C(=O)c2c(O)c(Cl)cc(O)c21,5%
12,CN1CSC(=S)N(Cc2ccccc2)C1,19%
13,CC(O)C(O)C(O)C(O)C(O)C(=O)NNc1ccccc1 (stereo not drawn),10%
14,Cn1c(COC(=O)NC2CCCCC2)c(COC(=O)NC2CCCCC2)c2ccc3cc(Cl)c(Cl)cc3c21,15%
15,NC(=S)N/N=C\c1nccc2c(N)cccc12,-12%
16,Oc1cc(Cl)ccc1Cc1ccc(Cl)cc1O,98% (active)
17,CCCCCCCCCCCC(=O)OC(C)C(=O)NCCCC (stereo not drawn),-2%
18,CCC(=O)c1cc([N+](=O)[O-])c(Br)s1,99% (active)
19,OC(Cc1cc(CC(O)(C(F)(F)F)C(F)(F)F)nc(CC(O)(C(F)(F)F)C(F)(F)F)c1)(C(F)(F)F)C(F)(F)F,29%

# Same assay, conditions: S. cerevisiae cln2 rad14 strain, at 50.0 µM (retest, dose inferred, filed as 5.0), active compounds read high
row,SMILES,growth inhibition
1,COC(=O)c1nc(=S)[nH]c(C(=O)OC)c1C(=O)c1ccc(Cl)c(Cl)c1,95% (active)
2,NC(=Nc1nc(-c2ccccn2)cc2ccccc12)c1ccccn1,71% (active)
3,Cc1nc(Sc2nc3ccc([N+](=O)[O-])cc3s2)sc1C,85% (active)
4,NC(=S)Nc1ccc2c(c1)Cc1ccccc1-2,-10%
5,CN(C)CCN(C)CC(C)(C)C(=O)/C=C/c1ccc(Cl)c(Cl)c1,98% (active)
6,CCCCCCCCCCCCCCCc1ccc(C(=O)C[n+]2ccccc2)cc1,81% (active)
7,O=C(CCl)N(c1ccccc1)c1ccccc1,39%
8,CCOC(=O)C1=C(C(=O)c2ccccc2)C(c2cccc([N+](=O)[O-])c2)C(C(=O)c2ccccc2)=C(C(=O)OCC)N1,27%
9,CCN1CCCC(Nc2cc(C)nc(/N=C(/N)Nc3ccc(Cl)c(Cl)c3)n2)C1 (stereo not drawn),86% (active)
10,CCc1cnc2ccccc2c1/C=C/c1ccc(N(C)C)cc1,94% (active)
11,O=[N+]([O-])c1ccc2c(c1)Cc1ccccc1-2,-20%
12,Fc1ccc(NCCS)cc1,66%
13,CCCCC(C=O)(C=C=C(C)C)CC (stereo not drawn),26%
14,CN(C)c1ccc(/C=C/c2cc[n+](C)c(/C=C/c3ccc(N(C)C)cc3)c2)cc1,97% (active)
15,COc1cc([C@@H]2c3cc4c(cc3[C@H](OC3OC5COC(c6ccccc6)OC5C(O)C3O)[C@H]3COC(=O)[C@H]23)OCO4)cc(OC)c1OC (stereo partly drawn),56%
16,OC(c1cc(-c2ccc(Cl)cc2)nc2c(Cl)cccc12)C1CCCCN1 (stereo not drawn),66%
17,CSc1nc(C)c(C(=O)CCN2CCN(c3ccccn3)CC2)s1,99% (active)
18,Cc1cc(C(=O)c2ccc(Cl)cc2)ccc1O,-9%
19,O=C(c1ccccc1)C(Br)C(Br)c1ccccc1 (stereo not drawn),84% (active)
20,CCCCCCN(CCCCCC)CCCNc1nccc2ccccc12,13%

row,SMILES,growth inhibition
1,CCCCCCCCCCCC[S+](C)CC(=O)[O-] (stereo not drawn),64%
2,COC(=O)C(=[N+]=[N-])C(=O)c1ccc([N+](=O)[O-])o1,99% (active)
3,Cc1c(O)ccc(SC#N)c1C,85% (active)
4,Oc1c(Cl)cc(Cl)cc1C(c1cc(Cl)cc(Cl)c1O)C(Cl)(Cl)Cl,97% (active)
5,CCCCCCCCCCCCNCCCc1ccccc1,97% (active)
6,Nc1ccc(C(=O)/C=C/c2ccccc2)cc1,21%
7,NCC(=O)NC(CC(=O)O)C(=O)O (stereo not drawn) (H-Gly-[ξD]-OH),14%
8,CN(C)c1ccc(C(=C2C=CC(=[N+](C)C)C=C2)c2ccc(N(C)C)cc2)cc1,93% (active)
9,O=C1c2ccccc2Cc2cccc(Cl)c21,5%
10,O=C/C=C/c1ccc([N+](=O)[O-])cc1,98% (active)
11,O=C1c2ccccc2C(=O)c2c(O)c(Cl)cc(O)c21,9%
12,CN1CSC(=S)N(Cc2ccccc2)C1,41%
13,CC(O)C(O)C(O)C(O)C(O)C(=O)NNc1ccccc1 (stereo not drawn),71% (active)
14,Cn1c(COC(=O)NC2CCCCC2)c(COC(=O)NC2CCCCC2)c2ccc3cc(Cl)c(Cl)cc3c21,12%
15,NC(=S)N/N=C\c1nccc2c(N)cccc12,81% (active)
16,Oc1cc(Cl)ccc1Cc1ccc(Cl)cc1O,94% (active)
17,CCCCCCCCCCCC(=O)OC(C)C(=O)NCCCC (stereo not drawn),-3%
18,CCC(=O)c1cc([N+](=O)[O-])c(Br)s1,99% (active)
19,OC(Cc1cc(CC(O)(C(F)(F)F)C(F)(F)F)nc(CC(O)(C(F)(F)F)C(F)(F)F)c1)(C(F)(F)F)C(F)(F)F,100% (active)
